Target: Prolyl endopeptidase-like (Mus musculus) (UniProt Q8C167)
Assay: mouse PREPL enzyme inhibition by screening hits – biochemical, gel-based competitive ABPP, fluorescence, HTS hits, PREPL inhibitor project (AID 624481)
Conditions: purified mouse PREPL, at 20 µM, hits give high values; in the data active = inhibition above about 50%; inactive = the rest

Sequence of Prolyl endopeptidase-like (Mus musculus) (Q8C167 whole entry, looked up): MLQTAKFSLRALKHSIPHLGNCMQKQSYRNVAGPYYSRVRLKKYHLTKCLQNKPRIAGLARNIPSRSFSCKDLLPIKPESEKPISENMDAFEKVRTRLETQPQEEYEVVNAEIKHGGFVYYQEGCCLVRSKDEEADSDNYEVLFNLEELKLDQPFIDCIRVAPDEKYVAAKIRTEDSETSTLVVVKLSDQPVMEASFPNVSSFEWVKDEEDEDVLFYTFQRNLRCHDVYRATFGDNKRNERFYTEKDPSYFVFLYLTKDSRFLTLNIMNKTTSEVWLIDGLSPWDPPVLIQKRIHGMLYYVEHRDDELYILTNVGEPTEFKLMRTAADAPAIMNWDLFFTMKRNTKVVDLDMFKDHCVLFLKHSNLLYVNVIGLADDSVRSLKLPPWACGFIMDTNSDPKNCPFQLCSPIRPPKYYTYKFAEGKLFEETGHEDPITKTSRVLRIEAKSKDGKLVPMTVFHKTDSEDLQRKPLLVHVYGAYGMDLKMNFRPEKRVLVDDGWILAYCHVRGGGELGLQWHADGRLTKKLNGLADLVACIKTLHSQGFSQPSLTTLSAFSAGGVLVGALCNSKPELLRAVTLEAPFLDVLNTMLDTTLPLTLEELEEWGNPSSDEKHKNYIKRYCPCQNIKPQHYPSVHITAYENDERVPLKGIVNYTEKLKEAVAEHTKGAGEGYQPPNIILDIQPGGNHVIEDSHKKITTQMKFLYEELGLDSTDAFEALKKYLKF

inhibition, inactive:
CN(C)c1ccc(C=NNC(=S)NCc2ccccc2)cc1 -20%
Cn1c(NC(=O)C[n+]2cc(-c3ccc(Cl)c(Cl)c3)n3c2CCC3)cc(=O)n(C)c1=O -80%
Cc1cccc(C2CC(c3ccc(F)cc3)Nc3nc(N)nn32)c1 (stereo not given) -26%
CCN1CCN(c2ccc(NC(=O)COc3ccc(Cl)cc3C)cc2)CC1 -7%
COc1ccc(-[n+]2c(C)cc(/C=C3\Sc4ccccc4N3C)cc2C)cc1 -11%
CC(C)NC(=O)c1sc(=S)n2c1[nH]c(=O)c1ccc(C(=O)NCCc3ccc(Cl)cc3)cc12 -28%
COc1ccccc1-[n+]1c(C)cc(/C=C2\Sc3ccccc3N2C)cc1C -27%
c1ccc(-c2nc(N3CCCCCC3)c3ccccc3n2)nc1 -104%
Cc1c(NCc2cc(Cl)cc(Cl)c2O)c(=O)n(-c2ccccc2)n1C -28%
O=C(CSc1cccc(C(F)(F)F)c1)Nc1ccc(N2CCOCC2)cc1 -35%
COc1ccc(C(=O)c2coc3ccc(O)c(CN4CCCC4)c23)cc1 -31%
CN(C)c1ccc(N=C/C=C2\N(C)c3ccccc3C2(C)C)cc1 -78%
Cc1ccc(S(=O)(=O)Nc2ccc3c(c2)CC(=O)N([C@H](C)CO)C[C@H](C)[C@H](CN(C)Cc2ccc4c(c2)OCO4)O3)cc1 9%
CC[C@@H](C)[C@@H]1CN([C@@H](C)CN2CCC[C@H]2CN2C(N)=NC[C@H]2C(C)C)C(=N)N1CCc1ccc(Cl)c(Cl)c1 -48%
Cc1ccc(C2CC(c3cccc(Cl)c3)n3nc(N)nc3N2)cc1 (stereo not given) -71%
COc1ccc(N2CCN(c3nc4c(c(=O)n(C)c(=O)n4C)n3Cc3ccccc3)CC2)cc1 -47%
CC(=O)Nc1ccc(C(=O)Cn2c3[n+](c4c(F)c(F)ccc42)CCCCC3)cc1 -42%
CN(C)c1ccc(C(CNC(=O)c2ccccc2)c2c[nH]c3ccccc23)cc1 (stereo not given) 13%
Cc1cccn2c(=O)c3cc(C(=O)NCCc4ccccc4)c(=N)n(CCCn4ccnc4)c3nc12 -33%
Nc1nn(-c2ccccc2)c(N)c1N=Nc1ccccc1F -38%
CCC[C@@H](CN1CCC[C@H]1CN1C(N)=NC[C@@H]1Cc1ccccc1)N1C[C@@H]([C@H](C)CC)N(CCCC2CCCC2)C1=N 9%
C[C@H](CO)N1C[C@H](C)[C@H](CN(C)Cc2ccccc2)Oc2c(NC(=O)Nc3ccc(F)cc3)cccc2C1=O -56%
C#CCOCCOCCOCCNc1nc(N2CCN(C(=O)[C@H](CCCCN)n3cc([C@@H](N)CC(C)C)nn3)CC2)nc(N2CCN(C(=O)[C@H](Cc3cc4ccccc4[nH]3)n3cc([C@@H](N)Cc4ccc(O)cc4)nn3)CC2)n1 -71%
NC(=O)[C@H]1CC2(CC(c3cccc(NC(=O)COc4ccc(Cl)cc4)c3)=NO2)CN1C(=O)Cc1ccc([N+](=O)[O-])cc1 (stereo not given in full) -114%
CN1CCN(C(=O)C2=C[C@@H](c3ccc4c(c3)OCO4)C[C@@H](OCc3ccc(CO)cc3)O2)CC1 -46%

From PubChem BioAssay AID624481 (The Scripps Research Institute Molecular Screening Center, 2012)
